Test [1] can be described thus: compound effects on lung adenocarcinoma cell viability – A549, calcein-AM fluorescence, 48 h, basal, profiling panel (AID 1162). Note: test concentration not given here. Conditions: higher = more signal.
The nature of test [2]: compound effects on differentiated 3T3-L1 adipocyte viability – cell-based, 3T3-L1 adipocytes, calcein-AM fluorescence, 48 h, basal, profiling panel (AID 1163). Note: test concentration not given here. Particulars: 3T3-L1 adipocytes viability, higher = more signal.
Test [3] is described as follows: compound effects on hepatocellular carcinoma cell viability – HepG2, calcein-AM fluorescence, 48 h, basal, profiling panel (AID 1164). Note: test concentration not given here. Conditions: higher = more signal.
The nature of test [4]: compound effects on multiple myeloma cell viability – MM1S, calcein-AM fluorescence, 48 h, basal, profiling panel (AID 1165). Note: test concentration not given here. Conditions: higher = more signal.
A short description of test [5]: calcein-AM signal in unstimulated myeloma cells – cell-based, calcein-AM fluorescence, 48 h, PK04 Diversity Set, profiling panel (AID 1166).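 Note: cells grown under basal conditions without added stimulus; test concentration not given here.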 Conditions: RPMI8226 myeloma viability, higher = more signal.
Test [6] can be described thus: JC-1 mitochondrial signal, unstimulated HepG2 cells – cell-based, JC-1 fluorescence, 24 h, 100 nL compound, profiling panel (AID 1167). Note: test concentration not given here. Particulars: HepG2 mitochondrial potential, higher = more signal.
A short description of test [7]: JC-1 mitochondrial signal, unstimulated adipocytes – cell-based, JC-1 fluorescence, 3T3-L1 adipocytes, 24 h, 100 nL compound, profiling panel (AID 1168). Note: test concentration not given here. Particulars: JC-1 mitochondrial fluorescence, higher = more signal, called active from +8 up or from −8 down.
Test [8] can be described thus: JC-1 mitochondrial signal, unstimulated myeloma cells – cell-based, JC-1 fluorescence, RPMI8226, 24 h, 100 nL compound, profiling panel (AID 1169). Note: test concentration not given here. Conditions: JC-1 mitochondrial potential fluorescence, higher = more signal.
Test [9] is described as follows: JC-1 mitochondrial signal, unstimulated MM1S myeloma – cell-based, JC-1 fluorescence, 24 h, 100 nL compound, profiling panel (AID 1170). Note: test concentration not given here. Conditions: MM1S mitochondrial potential, higher = more signal.
Test [10] is described as follows: resazurin metabolic signal in A549 cells – cell-based, resazurin fluorescence, 24 h, PK04 Diversity Set, profiling panel (AID 1171). Note: test concentration not given here. Particulars: A549 viability, higher = more signal, called active from +8 up or from −8 down. (Resazurin is reduced to fluorescent resorufin, in cell work by metabolically active cells.)
Test [11] can be described thus: resazurin metabolic signal in HepG2 cells – cell-based, resazurin fluorescence, 24 h, PK04 Diversity Set, profiling panel (AID 1172). Note: test concentration not given here. Conditions: HepG2 viability, higher = more signal.
A short description of test [12]: budding yeast growth changes without added modifier – OD600, strain BY4716, 24 h, basal condition, primary screen (AID 1173). Particulars: S. cerevisiae BY4716 growth, OD600, 24 h; higher = more signal, called active from +8 up or from −8 down.
The nature of test [13]: viability profiling in MM1S myeloma cells – cell-based, resazurin fluorescence, basal, 24 h, PK04 Diversity Set, profiling panel (AID 1174). Note: test concentration not given here. Particulars: higher = more signal, called active from +8 up or from −8 down.
Test [14] addresses Dihydroorotate dehydrogenase (quinone), mitochondrial (Plasmodium falciparum (isolate 3D7)) (UniProt Q08210). The experiment in a line: inhibition of P. falciparum DHODH – biochemical, C-terminal His tag, absorbance 600 nm, primary screen (AID 1175).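 Note: recombinant parasite enzyme with a five histidine tag at its C terminus; test concentration not given here.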 Conditions: PfDHODH enzyme, DCIP absorbance 600 nm; higher = more signal, called active from +8 up or from −8 down.
Test [15] is described as follows: inhibition of PAO1 biofilm formation – strain PAO1, LB-PBS medium, absorbance 600 nm, primary screen (AID 1176). Note: test concentration not given here. Conditions: P. aeruginosa PAO1 growth/biofilm, A600, 12 h; higher = more signal.
Test [16] can be described thus: growth modulation of vineyard yeast isolate – strain RM11-1a, OD600, basal, 24 h, primary screen (AID 1177).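 Note: cultures grown under basal conditions with no added stressor; test concentration not given here.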 Particulars: S. cerevisiae RM11-1a growth, OD600, 24 h; higher = more signal, called active from +8 up or from −8 down.
Test [17] in a line: growth of efflux-deficient E. coli DRC39 – strain DRC39, OD650, 24 h, E. coli filamentation inducers, primary screen (AID 1178).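 Note: growth measured as culture turbidity by optical density at 650 nm; test concentration not given here.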 Conditions: E. coli DRC39 acrAB, higher = more signal, called active from +8 up or from −8 down.
The nature of test [18]: growth of efflux-deficient E. coli DRC39 – strain DRC39, OD650, 48 h, E. coli filamentation inducers, primary screen (AID 1179).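 Note: screen aims at cell division blockers that make cells filament.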 Particulars: E. coli DRC39 delta-acrAB growth, higher = more signal, called active from +8 up or from −8 down.
Test [19] in a line: viability profiling in RPMI8226 myeloma cells – cell-based, resazurin fluorescence, basal, 24 h, PK04 Diversity Set, profiling panel (AID 1180).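 Note: RPMI8826 multiple myeloma cell line at 5000 cells per well; test concentration not given here.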 Particulars: higher = more signal.
The target of test [20] is E3 ubiquitin-protein ligase XIAP (Homo sapiens) (UniProt P98170). Put plainly: small molecules binding XIAP protein – biophysical, small-molecule microarray, fluorescence 635 nm, primary screen (AID 1181).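 Note: score merges 667 nm emission and signal to noise over triplicate slides.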 Particulars: higher = more signal.
Chain of E3 ubiquitin-protein ligase XIAP (Homo sapiens) (P98170 whole entry, looked up): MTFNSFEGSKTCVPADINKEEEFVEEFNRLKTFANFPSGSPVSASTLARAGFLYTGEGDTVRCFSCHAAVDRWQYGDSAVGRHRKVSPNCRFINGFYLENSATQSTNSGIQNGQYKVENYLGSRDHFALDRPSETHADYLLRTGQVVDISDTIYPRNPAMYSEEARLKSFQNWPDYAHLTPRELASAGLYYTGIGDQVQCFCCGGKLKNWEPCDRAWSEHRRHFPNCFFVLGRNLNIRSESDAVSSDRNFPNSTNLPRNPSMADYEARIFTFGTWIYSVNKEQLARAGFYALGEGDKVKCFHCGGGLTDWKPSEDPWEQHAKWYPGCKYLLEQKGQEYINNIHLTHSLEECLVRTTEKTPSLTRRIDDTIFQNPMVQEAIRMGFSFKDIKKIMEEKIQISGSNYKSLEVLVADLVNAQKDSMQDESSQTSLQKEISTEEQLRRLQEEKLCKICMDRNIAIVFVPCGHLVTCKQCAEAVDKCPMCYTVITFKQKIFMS

Here are results for 9 compounds from PubChem BioAssay.

Active and inactive are the calls of the source. Unless noted, the rule behind the calls is not given here.

Chain of Dihydroorotate dehydrogenase (quinone), mitochondrial (Plasmodium falciparum (isolate 3D7)) (Q08210 whole entry, looked up): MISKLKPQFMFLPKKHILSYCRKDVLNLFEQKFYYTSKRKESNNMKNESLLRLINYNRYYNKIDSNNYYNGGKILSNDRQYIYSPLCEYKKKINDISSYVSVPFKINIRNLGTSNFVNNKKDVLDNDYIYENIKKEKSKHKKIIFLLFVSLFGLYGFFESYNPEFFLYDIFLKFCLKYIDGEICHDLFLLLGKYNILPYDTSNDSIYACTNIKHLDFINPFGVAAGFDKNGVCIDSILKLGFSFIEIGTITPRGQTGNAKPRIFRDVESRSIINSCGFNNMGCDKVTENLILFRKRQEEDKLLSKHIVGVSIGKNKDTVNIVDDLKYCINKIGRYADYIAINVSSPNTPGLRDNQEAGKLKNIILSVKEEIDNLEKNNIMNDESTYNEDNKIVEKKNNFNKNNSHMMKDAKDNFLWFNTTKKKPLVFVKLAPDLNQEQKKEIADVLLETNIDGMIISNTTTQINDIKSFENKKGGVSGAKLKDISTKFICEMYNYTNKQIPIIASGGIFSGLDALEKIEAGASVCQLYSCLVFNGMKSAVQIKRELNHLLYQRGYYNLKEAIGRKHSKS

With `COC(=O)C(CC#Cc1ccc2c(c1)[C@]1(C(=O)N2)[C@H](C(=O)Nc2nc3ccccc3s2)[C@H]2C(=O)O[C@H](c3ccccc3)[C@H](c3ccccc3)N2[C@@H]1c1ccc(O)cc1)C(=O)OC`, the z-score in test [1] was 0.567; in [2] it was 0.823; in [3], 1.49; in [4], -1.15; in test [5], -3.43; in test [6], -2.74. Also, the z-score in test [7] was -0.383 (inactive); in test [8] it was -1.31; in test [9], -0.561; in test [10] it was 0.502 (inactive); in [11], 0.793; in [12], -0.0312 (inactive). In addition, the z-score is 0.792 (inactive) in test [13]; 1.23 (inactive) in [15]; 0.698 (inactive) in test [16]; -0.0857 (inactive) in test [17]; -0.169 (inactive) in [18]; -2 in test [19]. In addition, the composite z-score in test [14] was -0.72 (inactive); in [20] it was 0.208.

`COCCOC(=O)N1C(=O)[C@@]2(c3cc(C#CCCO)ccc31)[C@H](C(=O)N1CCCCCCC1)[C@H]1C(=O)O[C@H](c3ccccc3)[C@H](c3ccccc3)N1[C@@H]2c1ccc(OCCO)cc1`: the z-score was 0.338 in test [1]; 1.74 in test [2]; 0.155 in test [3]; -0.284 in test [4]; -1.54 in [5]; -1.68 in test [6]. Moreover, the z-score in test [7] was -1.47 (inactive); in test [8] it was -1.25; in test [9] it was -1.02; in test [10], 0.76 (inactive); in test [11], 0.902; in [12] it was 0.849 (inactive). Besides, the z-score in test [13] was 0.368 (inactive); in [15], 1.56 (inactive); in test [16], 2.32 (inactive); in test [17], -0.0574 (inactive); in [18], 0.215 (inactive); in [19] it was -2.44. For the same compound, the composite z-score was 0.047 (inactive) in [14] and 1.06 in [20].

With `COC(=O)[C@@]1(Cc2ccc(OC)cc2)[C@H]2c3cc(C(=O)N4CCCC4)n(Cc4ccc(C)c(F)c4F)c3C[C@H]2CN1C(=O)c1ccccc1`, the z-score is 0.842 in [1]; 0.0891 in [2]; 0.682 in test [3]; -1.59 in test [4]; -2.66 in test [5]; 3.41 in [6]. Also, the z-score is -0.411 (inactive) in test [7]; -0.735 in test [8]; -1.51 in test [9]; -0.268 (inactive) in [10]; 0.273 in test [11]; 1.9 (inactive) in [12]. The z-score in test [13] is -1.4 (inactive); in [15], -0.843 (inactive); in test [16], 1.41 (inactive); in test [17], 0.35 (inactive); in test [18], -0.237 (inactive); in test [19], -1.59. Further, the composite z-score in test [14] was 0.104 (inactive); in [20] it was 0.0683.

On to `C=C(C)[C@@H]1CC=C(C(O)C2C=CC3C(=O)N(C)C(=O)C3N2Nc2ccccc2)CC1` (stereo not given in full), for which the z-score was -0.889 in [1]; -1.16 in test [2]; -0.651 in [3]; -1.36 in test [4]; 0.0835 in test [5]; -0.9 in [6]. Also, the z-score in test [7] is 4.5 (inactive); in test [8], -0.334; in [9], -0.0333; in test [10] it was 0.392 (inactive); in [11], -0.709; in test [12], 0.773 (inactive). Also, the z-score was -1.03 (inactive) in test [13]; 0.751 (inactive) in [15]; 1.45 (inactive) in [16]; -0.683 (inactive) in test [17]; -0.472 (inactive) in [18]; -0.581 in test [19]. Also, the composite z-score is 0.849 (inactive) in test [14] and 0.0688 in test [20].

For the compound `COc1cccc(-c2cccc(=O)o2)c1`, the z-score in [1] is -1.06; in test [2], -0.458; in test [3], -0.834; in test [4] it was 0.192; in test [5], -1.87; in [6], -1.27. Also, the z-score in [7] is 0.236 (inactive); in [8], 0.812; in test [9] it was 0.0881; in test [10], 0.563 (inactive); in [11] it was -0.314; in test [12], -7.29 (inactive). Further, the z-score in test [13] was -0.28 (inactive); in [15] it was 0.381 (inactive); in test [16], 0.346 (inactive); in test [17], -0.0605 (inactive); in test [18], -0.17 (inactive); in test [19], -0.0335. Further, the composite z-score was -1.02 (inactive) in test [14] and 0.488 in test [20].

As to `C=CC[C@]1(C(=O)NCc2ccccc2)N=C(c2ccc(OCCCO)cc2)O[C@H]1c1ccccc1N=[N+]=[N-]`, the z-score was -1.2 in test [1]; 0.514 in test [2]; -0.0143 in test [3]; -1.77 in [4]; -1.41 in [5]; -0.456 in [6]. Besides, the z-score in test [7] was 0.474 (inactive); in test [8], -0.938; in test [9] it was 0.0422; in test [10], -0.888 (inactive); in [11] it was -0.0155; in test [12], -0.737 (inactive). Further, the z-score in test [13] is -1.93 (inactive); in test [15], 1.39 (inactive); in test [16], 0.599 (inactive); in test [17], 0.498 (inactive); in test [18], -0.822 (inactive); in [19], -1.31. Also, the composite z-score in [14] was 1.52 (inactive); in test [20], 0.0623.

In the case of `COCCOC(=O)N1C(=O)[C@@]2(c3ccccc31)[C@H](c1ccccc1OCCO)N1[C@H](c3ccccc3)[C@H](c3ccccc3)OC(=O)[C@H]1[C@@H]2C(=O)N1CCN(c2ncccn2)CC1`, the z-score in test [1] was -0.588; in test [2], -0.678; in test [3], -0.478; in test [4], -1.7; in test [5] it was -0.949; in test [6] it was 0.323. Further, the z-score in test [7] was 0.665 (inactive); in [8] it was -0.929; in test [9], -1.36; in [10], -1.05 (inactive); in test [11] it was -0.0332; in test [12], 2.64 (inactive). Also, the z-score in test [13] was -1.39 (inactive); in test [15], 3.61 (inactive); in test [16], 3.08 (inactive); in test [17], -0.233 (inactive); in test [18], 0.176 (inactive); in test [19] it was -0.862. The composite z-score in test [14] was -0.539 (inactive); in [20] it was -0.16.

Regarding `COc1ccc(CCNC(=O)[C@@]2(C)c3ccccc3C(=O)N(C(C)C)[C@H]2c2ccc(CO)cc2)cc1`, the z-score in [1] is 0.133; in test [2] it was -0.103; in test [3] it was 0.779; in test [4], -1.35; in [5] it was -0.974; in test [6], 2.6. The z-score is 0.169 (inactive) in test [7]; -0.0396 in test [8]; -0.03 in test [9]; -0.0933 (inactive) in test [10]; -0.848 in [11]; -0.51 (inactive) in [12]. For the same compound, the z-score in test [13] is 0.0132 (inactive); in [15], -0.149 (inactive); in test [16], -0.54 (inactive); in [17], -0.166 (inactive); in test [18] it was 0.0299 (inactive); in test [19], 0.332. Also, the composite z-score is 0.12 (inactive) in test [14] and -0.252 in test [20].

With `COc1cc(NN2C(C(O)c3ccco3)C=CC3C(=O)N(c4ccccc4)C(=O)C32)cc(OC)c1OC` (stereo not given), the z-score in test [1] was -0.5; in [2] it was 0.117; in test [3], -0.337; in test [4] it was 0.0511; in test [5], -0.307; in test [6] it was -0.955. In addition, the z-score in test [7] was -0.967 (inactive); in test [8], 0.187; in test [9], -1.31; in [10] it was -1.54 (inactive); in [11] it was -1.41; in [12], 1.58 (inactive). The z-score is -1.68 (inactive) in [13]; 0.711 (inactive) in test [15]; 0.178 (inactive) in test [16]; -0.225 (inactive) in test [17]; -1.32 (inactive) in test [18]; -1.08 in [19]. Besides, the composite z-score in [14] is -2 (inactive); in test [20], -0.081.
